Article PMC4336329 (PLoS ONE, 2015)
The campaign covered roughly 310,000 compounds. About 14,000 (4.5%) showed an effect of 50% or more. Effects have a minus sign here. The list comes from a sample in which strong results are over-represented; it also holds similar structures and randomly drawn compounds.

molecular target: human ether-à-go-go-related gene (hERG) potassium channel (human, UniProt Q12809); test: primary screen, population patch clamp on CHO cells stably expressing hERG; higher = less effect of the substance
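Note: peak tail current of the secondary pulse compared with the same well before compound.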

Chain of human ether-à-go-go-related gene (hERG) potassium channel (Q12809 whole entry, looked up): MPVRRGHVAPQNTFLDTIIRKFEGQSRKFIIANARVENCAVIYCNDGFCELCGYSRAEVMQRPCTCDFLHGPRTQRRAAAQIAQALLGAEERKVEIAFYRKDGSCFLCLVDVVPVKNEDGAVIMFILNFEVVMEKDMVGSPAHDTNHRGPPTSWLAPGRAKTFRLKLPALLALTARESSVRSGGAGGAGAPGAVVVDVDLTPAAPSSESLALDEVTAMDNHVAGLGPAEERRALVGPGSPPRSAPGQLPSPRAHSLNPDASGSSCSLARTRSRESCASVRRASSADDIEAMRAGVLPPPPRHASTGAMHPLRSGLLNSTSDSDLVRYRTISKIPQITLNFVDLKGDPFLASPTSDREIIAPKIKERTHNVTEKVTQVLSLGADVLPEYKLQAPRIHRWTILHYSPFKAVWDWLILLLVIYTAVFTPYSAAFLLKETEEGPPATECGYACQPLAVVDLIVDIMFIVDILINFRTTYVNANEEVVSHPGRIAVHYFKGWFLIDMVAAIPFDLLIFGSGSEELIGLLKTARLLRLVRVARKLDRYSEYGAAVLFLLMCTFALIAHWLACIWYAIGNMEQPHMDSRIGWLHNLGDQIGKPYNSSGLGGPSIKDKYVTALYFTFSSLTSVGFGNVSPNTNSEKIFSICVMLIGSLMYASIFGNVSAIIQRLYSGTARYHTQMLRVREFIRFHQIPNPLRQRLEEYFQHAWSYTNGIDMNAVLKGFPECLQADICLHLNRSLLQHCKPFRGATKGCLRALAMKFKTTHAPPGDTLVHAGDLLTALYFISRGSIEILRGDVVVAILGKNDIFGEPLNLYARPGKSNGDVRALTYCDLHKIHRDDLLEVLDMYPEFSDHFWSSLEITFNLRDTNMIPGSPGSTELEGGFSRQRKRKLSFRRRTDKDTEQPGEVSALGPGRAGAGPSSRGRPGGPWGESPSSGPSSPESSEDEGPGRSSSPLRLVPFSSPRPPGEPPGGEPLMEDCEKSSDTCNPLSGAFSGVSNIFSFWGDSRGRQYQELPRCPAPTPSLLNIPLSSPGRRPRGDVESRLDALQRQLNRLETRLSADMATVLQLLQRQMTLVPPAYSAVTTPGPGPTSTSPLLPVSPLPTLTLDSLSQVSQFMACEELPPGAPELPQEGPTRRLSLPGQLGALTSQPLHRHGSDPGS

Compound	hERG current change (%, negative = inhibition) at 10uM [%]
CCCCCCOC(=O)C(C#N)c1nc2ccccc2nc1N1CCN(CC)CC1 (centres unmarked)	-70.2
O=C(Nc1ccc(C(=O)O)cc1)/C(=C\c1ccc2c(c1)OCO2)NC(=O)c1ccccc1	22
CCc1nnc(NS(=O)(=O)c2ccc(NC(=O)c3ccccc3OC)cc2)s1	18.5
Cc1ccc(C(=O)c2nc(C(=O)NCCO)nc3ccccc23)cc1	25.8
O=C(CSc1nnc(-c2cccnc2)n1Cc1ccccc1)NCc1ccccc1	-14.1
CC(C)C[C@H]1CN=C(Nc2ccccc2)N1CC1CCCCCC1	-60.6
COc1ccc(CCNC(=O)[C@@H](NC(=O)c2ccccc2F)C(C)C)cc1OC	-9.87
COc1ccc(OCC(=O)N2CCN(C(=O)c3ccco3)CC2)cc1	-32.3
COc1cccc(N2C(=O)[C@H]3C(C(=O)c4cnccn4)=NN[C@H]3C2=O)c1	13.2
O=C(NCc1ccco1)c1ccc(Cn2cc([N+](=O)[O-])cn2)o1	-10.3
Cc1ccc(CNCC(O)(c2ccccc2)c2ccccc2)cc1	-33
CC(C)(C)c1ccc(C(=O)N2CCC(C(=O)NCC3CCCO3)CC2)cc1 (centres unmarked)	-23.6
CCOc1ccc(OCc2cccc(C(=O)N3CCCC3)c2)cc1	-11.6
COC(=O)COc1ccc(/C=C2\SC(=O)N(CC(=O)Nc3ccccc3F)C2=O)cc1	14
CCC(=O)Nc1cc2nn(-c3ccc(OC)cc3)nc2cc1C	0.0727
CCC(C)(C)n1nnnc1CN1CCC(n2c(C)nc3cc(C(F)(F)F)ccc32)CC1	-5.5
COc1cc(CC(=O)OCC(=O)c2ccc3c(c2)OCCO3)cc(OC)c1OC	-58.6
COc1ccc(-c2cc(=O)oc3cc(OC(C)C(=O)NCCCn4ccnc4)ccc23)cc1 (centres unmarked)	-50.8
CCN(CC)S(=O)(=O)c1cccc(NC(=O)CCNC(=O)c2ccc([N+](=O)[O-])cc2)c1	-62.4
CCc1nc(Nc2ccc(O)cc2)c2oc3ccccc3c2n1.Cl	-13.6
Cc1[nH]nc2c1C1(CCC3(CC1)OCCO3)C(C#N)=C(N)O2	-0.214
COc1ccc(NC(=O)CN(C)C(=O)c2ccc(NS(=O)(=O)c3ccc(C)c([N+](=O)[O-])c3)cc2)cc1	-2.55

Compound	hERG current change (%, negative = inhibition) at 10uM [%]
N#Cc1ccccc1NC(=S)Nc1ccc(F)cc1	16.2
CCCc1nc(SCC(=O)NCc2ccco2)c2c(=O)n(C)c(=O)n(C)c2n1	0.943
O=C(Nc1ccc(N2CCOCC2)nc1)c1ccc(Cl)cc1	-11.5
O=C(O)c1ccccc1C(=O)N1N=C(c2ccccc2)CC1c1ccccc1O (centres unmarked)	6.81
CN1CCN(S(=O)(=O)c2cccc(C(=O)N(C)C(c3ccccc3)c3ccccc3)c2)CC1	-4.72
CCC(C)NCCCCOc1ccc(Br)cc1.O=C(O)C(=O)O (centres unmarked)	-32.6
Cc1ccccc1-c1nc(CS(=O)CC(=O)NCCN2CCOCC2)c(C)o1 (centres unmarked)	3.48
Cc1ccccc1Nc1nc(N)nc(-c2oc3ccccc3c2C)n1	4.69
Cc1ccc(CN2CCN(/N=C/c3cc(Br)cc(Br)c3O)CC2)cc1	5.09
C/C=C/c1ccc(OCCn2nnc3ccccc32)c(OC)c1	-2.9
CCN(CCC(=O)Nc1ccc(Br)c(C)c1)Cc1ccccc1.Cl	-36.8
CSc1ccc(/C=N/n2c(C)cc(C)cc2=O)cc1	-2.09
Cc1cc(C)c(OCCCNC2CCCC2)c(Br)c1.O=C(O)C(=O)O	-34.5
Cn1nc(C(=O)N2CCN(S(=O)(=O)/C=C/c3ccccc3)CC2)c2ccccc2c1=O	-65.1
O=C(CN1C(=O)S/C(=C\c2cccc(Cl)c2)C1=O)NC1C=CS(=O)(=O)C1 (centres unmarked)	18.1
CN1CCN(c2ccc(NC(=O)c3ccco3)cc2Cl)CC1	-16.8
COc1ccc(CCNC(=O)C2CCCN(Cc3nc(-c4ccccc4C)oc3C)C2)cc1OC (centres unmarked)	-57.7
O=C(/C=C/c1ccccc1)NC(=S)N1C[C@H]2C[C@H](C1)c1cccc(=O)n1C2	-15
O=Cc1cc([N+](=O)[O-])ccc1N1CCOCC1	-19.3
N=c1c2c3c(sc2nc2n1CCCCC2)CCCCC3	-53
Cc1cc(C(=O)NC(C)CCc2ccccc2)ccc1[N+](=O)[O-] (centres unmarked)	-29.5
Cc1cc(=O)[nH]c(Nc2ccc(Cl)cc2)n1	15

Compound	hERG current change (%, negative = inhibition) at 10uM [%]
CCOC(=O)N1CCN(C(=O)c2cc(-c3ccc(F)cc3)[nH]c2C)CC1	-72.3
CCn1c(SCC(=O)NC(=O)NC(C)(C)C)nc2ccccc21	4.41
Cc1onc(-c2ccccc2Cl)c1C(=O)Nc1ccc(-c2nnc3n2CCCCC3)cc1	-4.31
CC(C)(C)c1cc(C(c2cccnc2)N2CCN(CCO)CC2)cc(C(C)(C)C)c1O (centres unmarked)	-53.8
COc1ccc(C2/C(=C(\O)c3ccc4c(c3)OCCO4)C(=O)C(=O)N2Cc2ccco2)c(OC)c1 (centres unmarked)	-9.64
O=C(Nc1cccnc1)c1cccnc1Cl	4.09
CN(C)c1cc[n+](CC(=O)c2ccc(-c3ccccc3)cc2)cc1.[Cl-]	-2.97
Cl.O=C(CCN1CCc2ccccc2CC1)c1ccc2c(c1)OCCO2	-60.6
CCNC(=O)N(CCOC)CC1CCCN(C2Cc3ccccc3C2)C1 (centres unmarked)	-22.9
CCc1ccc(N2CC(O)=C(c3nc4ccccc4c(=O)[nH]3)C2=N)cc1	2.98
CCOC(=O)C1C(=O)C=C(c2ccc(C)cc2)CC1c1cccc([N+](=O)[O-])c1 (centres unmarked)	-4.88
Cl.c1ccc2c(N3CCOCC3)c3c(nc2c1)CCC3	-35.2
COc1ccc(-c2oc(NC(=O)c3ccc(C)cc3)c(C#N)c2-c2ccc(OC)cc2)cc1	-11.6
Cc1ccc(-c2nc(CS(=O)(=O)CC(=O)N3CCc4ccccc4C3)c(C)o2)cc1	-16
CCOC(=O)c1cccc(N2C(N)=NC(N)=NC2(C)C)c1.Cl	-1.9
COc1cc(NC(=O)COC(=O)c2ccccc2SCC(=O)N2CCCC2)cc(OC)c1	-25.7
CN(C)C(=C(C#N)C#N)N1CCN(c2ccc(Cl)cc2)CC1	-48.3
COc1cc(/C=N/NC(=O)CCc2ccccc2)ccc1O	-1.02
COc1cccc(C(O)c2nc3ccccc3n2C)c1 (centres unmarked)	3.27
CCOc1cc(C2Nc3ccccc3C(=O)N2c2ccccc2)ccc1O (centres unmarked)	4.38
CC(=O)N1CCN(Cc2nc3cc(NC(=O)Cn4nc(C)c5ccccc5c4=O)ccc3n2C)CC1	17.9
O=C(CN1c2ccccc2Sc2ccccc21)NNC(=O)Nc1cccc(Cl)c1	2.84

Compound	hERG current change (%, negative = inhibition) at 10uM [%]
CCCCNC(=O)NS(=O)(=O)c1ccc(NC(=O)CCC(=O)c2cccs2)cc1	23.1
Cn1c(=O)c2c(SCc3cccnc3)nc(C3CC3)nc2n(C)c1=O	-9.63
OCCC#Cc1ccc(CN2CCN(Cc3ccccc3)C(CCO)C2)cc1 (centres unmarked)	-15
CC(=O)N(Cc1cc2c(C)cc(C)cc2[nH]c1=O)C1CCCCC1	8.13
COc1ccc(CSCCc2n[nH]c(=S)n2-c2ccccc2)cc1	20.1
COc1ccc(N2C(=O)CC(N3CCN(C4CCc5ccccc5C4)CC3)C2=O)cc1 (centres unmarked)	-61.7
CC(=O)c1nn(-c2ccccc2)cc1C(=O)c1ccc(C)cc1	3.72
CNC(=O)/C(=C/c1ccc2c(c1)OCO2)NC(=O)c1ccc(Br)cc1	-63.4
Cc1ccc(C(=O)N[C@@H](C)CN2C3=NC[C@H](Cc4ccccc4)N3C[C@H]2Cc2ccc(O)cc2)cc1Br	-82.5
CNC(=O)c1cc2c(=O)n3cccc(C)c3nc2n(C(C)C)c1=N	-77.3
O=C(N/N=C/c1ccccc1OCc1ccccc1)c1cccs1	5.13
Cc1ccc2c(c1)CCCN2C(=O)c1ccc2c(c1)OCO2	-4.53
CCC(=O)N(C(=O)CC)N1CCN(c2ccncc2S(=O)(=O)N2CCCCC2)CC1	-52.5
COc1ccc(N(C(C)C(=O)NCCSCc2cccc(Cl)c2)S(C)(=O)=O)cc1 (centres unmarked)	-13.3
C/C(=N\NC(=O)c1ccc(C)cc1C)c1ccc(-n2ccnc2)cc1	-16.6
O=C(O)CCCn1cc(NC(=O)COc2ccc(F)cc2)cn1	16.5
[N-]=C=C1C(=S)NC(=O)[C@H]([n+]2ccccc2)[C@H]1c1ccc(Cl)cc1	15.9
COc1ccc(N2CCN(c3oc(-c4ccco4)nc3C#N)CC2)cc1	-47.9
Cc1ccccc1CSCCNC(=O)c1ccc(Cl)c(S(=O)(=O)N2CCOCC2)c1	-42.2
Cc1ccccc1NC(=O)Cn1nnc2sc3c(c2c1=O)CC(C)(C)OC3	-35.2
